From ChEMBL document CHEMBL4513216, “Probing the Open Global Health Chemical Diversity Library for Multistage-Active Starting Points for Next-Generation Antimalarials” (ACS Infect Dis, 2020) come the findings set out here.

About 8,600 (12%) of roughly 69,000 compounds showed an effect of 50% or more. Shown is part of a subset that was picked to be rich in strong results.

In this assay the test system is Plasmodium berghei. Description: Screen against P. berghei liver stage (PbLuc), transformed with Luciferase, at 10uM. The class given is functional, HepG2. Particulars: tested at 10 uM.
For `CCc1nnc(CN2CCCCC2Cn2nc(C)nc2C)o1` (stereo not given), the INHIBITION was 22.3%.
For `Cc1cc(C2CCCN2C(=O)NCc2cccnc2)on1` (stereo not given), the INHIBITION was determined as 55%.
Under `CCN(C)S(=O)(=O)c1ccc(Cl)cc1C#N` stands 33.2%; under `O=C(NS(=O)(=O)c1ccc(C2CCCCC2)cc1)C1COCCO1` (stereo not given), 46.4%; under `CCCc1nc(N2CCN(CC)CC2)c2c(n1)c(C)nn2CC`, 33.5%.
Under `CO[C@H]1CCN(S(=O)(=O)c2cn(C)cn2)[C@H]1Cc1ccccc1` stands -8.85%; under `CC(C)N1CCC(c2n[nH]cc2-c2ccnc(N)c2)C1` (stereo not given), 26.5%; under `Cc1nn(C)c(C)c1C(=O)NCc1cccnc1OC1CCCC1`, 37.6%.
Under `C=C(C)CN1CCC(NC(=O)Nc2ccc(F)c(C(=O)NC)c2)CC1` stands 52.6%; under `CCN(Cc1ccoc1)C(=O)NC1CCN(C(=O)OC(C)(C)C)C1` (stereo not given), 1.93%; under `CCOCC1CN(S(C)(=O)=O)Cc2cnn(CC3CCOCC3)c21` (stereo not given), 30.1%.
As to `Cn1cc(CN2C[C@@H](N3CCCC3=O)[C@H]3OCCC[C@H]32)cn1`, the INHIBITION is given as 29%.
Under `CNC(=O)c1cccc(C2CNCCN2C(=O)c2ccn(C)n2)c1` (stereo not given) stands 33.7%; under `Cc1cc(NC(=O)c2ccc(Br)cc2F)n(C)n1`, -77%.
Consider `CCOCCCNC(=O)N(C)Cc1ccc(SC)c(OC)c1`, for which the INHIBITION is reported as 12.6%.
As for `Cc1nn(C)cc1C(=O)N1CCCC(c2nccn2CC2CCC2)C1` (stereo not given), the INHIBITION was 14.1%.
Under `Cc1cc(-c2ccc(=O)n(CCNC(=O)C3CC3)n2)c(C)o1` stands -21.2%.
Under `O=C(c1ccno1)N1CCC2(CC1)C(=O)Nc1ccccc12` stands -19.5%; under `CN(C)CC1CN(CCOc2cccc(C#N)c2)CCO1` (stereo not given), 41.4%; under `CC(=O)N1CCC(c2nc3ccc(-c4ccnn4C)cn3n2)CC1`, 38.2%.
In the case of `CC1=Nc2c(c(=O)[nH]n2C(C)C)C(c2cccc(OC(F)F)c2)S1` (stereo not given), the INHIBITION is listed as -28.4%.
The value for `CCOCc1ccc(NC(=O)N2CCOC3(CCC3)C2)cc1` was -1.32%; that for `O=C(Cc1cccnc1)N1CCCC(c2cc(C(F)(F)F)[nH]n2)C1` (stereo not given) was 50.8%.
Under `COCCn1c(-c2cccc(OC)c2)cnc1NC(=O)NCC(C)C` stands 25.1%; under `Cc1nn(C)c(N2CCOCC2)c1CNC1CCC(O)CC1` (stereo not given), 9.14%.
Under `CC(=O)Nc1nc(CN2CCn3c(nnc3C(C)C)C2)cs1` stands -24.3%.
`CC(=O)N1CCN(c2cncc(C3CCNCC3)n2)CC1`: the INHIBITION came to 16.5%.
Take `CCC(C)(C)N(C)CCOc1cccc(S(C)(=O)=O)c1`: the INHIBITION was determined as 23.2%.
The value for `Cc1ccccc1C1(C(=O)NCCN(C)C)CCOCC1` was 18.9665%; that for `Cc1cccc(N2CCN(C(=O)NC(C)c3nncn3C)CC2)c1` (stereo not given) was -38.2%; that for `CCN(CC1CCOC1)C(=O)NCc1nnc2n1CCCCC2` (stereo not given) was 34.4%.
The value for `O=S(=O)(c1ccccc1)N1CCCC(c2nccs2)C1` (stereo not given) was 31.6%.
The value for `COc1ccc(C)cc1CN1CCN(Cc2nccn2C)C(C)C1` (stereo not given) was -78.3%.
For `Cc1ccc(-c2cc(CN(CC(N)=O)CC(C)C)on2)cc1`, the INHIBITION came out at 57.8%.
For `CN(CCc1nc2cc(Cl)ccc2[nH]1)C(=O)c1ncn[nH]1`, the INHIBITION came to 16.5%.
The value for `Nc1nc(CNc2nccc(CCC(F)(F)F)n2)cs1` was 32.7%; that for `COCCN1C[C@H]2CC[C@@]3(N=C(C)N(CC4CC4)C3=O)[C@H]2C1` was -26.5%.
The value for `O=C(Cc1c(F)cccc1Cl)Nc1cccc(N2CCCC2)c1` was 43.4%; that for `CCN1CC2(CCN(CCOc3ccc(F)cc3)CC2)CC1=O` was 0.868%; that for `CN1CCN(Cc2cccc(NCc3ncc[nH]3)c2)CC1` was -13.9%.
The value for `CCCN1CCC(c2nc3ccc(-c4cccc(OC)c4)cn3n2)CC1` was 82.9%.
Take `CC1(C(=O)N2CCN(c3cnccn3)CC2)CNCCO1` (stereo not given): the INHIBITION stood at 36.5%.
The value for `Cc1ccsc1C(=O)N1CCC2(CC1)C(=O)N(C)CCN2CC1CC1` was 4.08%; that for `CCn1cc(CN2CCC(N3CCC(O)CC3)CC2)cc1C#N` was 64.9%; that for `COCc1noc(-c2ccc(N3CCC[C@H]3CO)nc2)n1` was 75.7%.
Consider `O=S(=O)(c1ccc(-c2cnco2)cc1)N1CCC2(CCCNC2)C1` (stereo not given), for which the INHIBITION was found to be 35.7%.
Under `Fc1ccc(CN2CCO[C@H]3[C@H](OCc4ccncc4)CC[C@@H]32)cc1` stands 92.8%; under `Cc1noc(C)c1CCC(=O)Nc1ccn(C)n1`, 71.2%; under `Cc1nn(C)c(C)c1CC(=O)NCc1cccnc1N1CCOCC1`, 1.48%.
Under `Cc1cc(N2CCCC(c3nccnc3N(C)C)C2)ncn1` (stereo not given) stands 5.25%.
Under `CN(C)c1cc2c(nn1)CCN(C(=O)C1COc3ccccc3C1)C2` (stereo not given) stands 20.2%; under `c1ccc(Cn2cc(CNCC3CNc4ccnn4C3)cn2)cc1` (stereo not given), 9.54%.
With `Cc1nc(Nc2cnccn2)cc(C2CCCN2C2CCOCC2)n1` (stereo not given), the INHIBITION is recorded as 25.6%.
For `N#Cc1cccc(C(=O)N2CCC(Nc3cccnn3)CC2)c1`, the INHIBITION was determined as 15.5%.
Take `Cc1noc(COCC(=O)Nc2cc(C)c(Br)cn2)n1`: the INHIBITION was -21.8%.
Regarding `CC(C)(C)CC(=O)NCCn1nc(C2CCNC2)c2cccnc21` (stereo not given), the INHIBITION was 54.5%.
The value for `Cn1cnc2cc(C(=O)NS(=O)(=O)CC3CCCC3)ccc21` was -20.6%.
The value for `CCn1cc(C2=CCN(CCCOc3ccccc3)CC2)cn1` was 9.56%; that for `COc1cccc(-c2cnc3n2CCC32CCN(S(C)(=O)=O)CC2)c1` was 39.3%.
Under `O=C(NCCC(=O)N1CCCCCC1)c1c(O)cc(F)cc1F` stands 29.5%.
In the case of `CC(NC(=O)Nc1cc(F)ccc1N1CCCCC1)c1nncn1C` (stereo not given), the INHIBITION is 25.7%.
Take `COc1cccc(NC(=O)c2cc3c([nH]c2=O)CCCC3=O)c1`: the INHIBITION came out at -37.6%.
As for `Cc1noc(CN2CCOC(CN(C)C)C2)n1` (stereo not given), the INHIBITION is 31.9%.
The value for `O=C(O)c1ccc2c(CN3CCCC3)c[nH]c2c1` was 42.3%; that for `Cc1nn(C)c(C)c1CC(=O)N1CCCC(CNS(C)(=O)=O)C1` (stereo not given) was 50.2%.
The value for `CN(C)[C@@H]1CN(C(=O)CCc2ccccc2)[C@@H]2CCCO[C@H]12` was 8.66%; that for `CC(C)N1CCc2nnc(COc3cncnc3)n2CC1` was -2.25%.
The value for `CC1CCCN(c2ccc(C(N)=O)cc2NC(=O)CC2=CCNCC2)C1` (stereo not given) was 56.3%.
For the molecule `CO[C@H]1C[C@@H](O)C12CCN(CCOc1ccc(Cl)cc1)CC2`, the INHIBITION is 44.6%.
For the molecule `COCC1COCCC12CCN(Cc1nccs1)CC2` (stereo not given), the INHIBITION is given as 22.6%.
The value for `Cc1nc(Nc2nnc(C)s2)cc(C2CCCN2C)n1` (stereo not given) was 21.6%.
Under `COCC(C)NC(=O)CN1CCC(C)CC1` (stereo not given) stands 18.4%.
Under `CCNC(=O)NC(=O)C(C)N(C)CCOc1ccccc1C` (stereo not given) stands 73.3%.
Regarding `CCc1ccc(CN2CCOC(Cc3cccc(F)c3)C2)nc1` (stereo not given), the INHIBITION was determined as 22%.
As for `O=C(c1cc(Cn2ccc3ccccc32)[nH]n1)N1CCOCC1`, the INHIBITION is 16.2%.
The value for `N#Cc1ccccc1N1CCN(C(=O)NCC(=O)N2CCCC2)CC1` was -9.1%; that for `CNC(=O)[C@@H](C1CC1)N1CCC[C@H]1C(=O)NCC(C)C` was -19.6%.
The value for `O=C1NCCCc2[nH]c(C3CCN(C(=O)C4CC4)CC3)nc21` was 10.4%; that for `O=C(CCn1cccn1)N1CCSCC1` was 4.55%; that for `CC(=O)N1C[C@@H](c2ccsc2)[C@@H]2CN(Cc3ccccc3C)CC[C@@H]21` was 64.9%.
The value for `CNCC(=O)N1CCCC(c2cccc(Nc3nc(C)cc(C)n3)n2)C1` (stereo not given) was 33%.
With `CN1CCN(Cc2ccncc2)C(=O)C12CCN(c1nccs1)CC2`, the INHIBITION turned out to be 58.5%.
Under `O=C(c1cc(-n2cccn2)ccn1)N1CCOc2ccncc21` stands 52.9%; under `Cc1ccc(O[C@@H]2C[C@H]3CN(Cc4nccn4C)CCN3C2)cc1`, -15.7%; under `COCC(=O)NCc1ccc(-c2ncncc2C(=O)N(C)C)cc1`, 26.15%.
The value for `c1cc(CNCc2ccc3c(c2)CCO3)cc(N2CCOCC2)n1` was -1.58%; that for `Cc1csc(N2CCC(CCN3CCCC3=O)CC2)n1` was -40.5%; that for `CC(C)NC(=O)COc1cccc(-c2nc(C(C)C)no2)c1` was 26.8%.
The value for `Cc1ccccc1N1CCCN(C(=O)CCc2cccnc2)CC1` was 59.2%; that for `CC(C1CCN(Cc2cnn(C)c2C2CC2)CC1)N1CCN(C)CC1` (stereo not given) was 29%; that for `CC(C)(C)OC(=O)NCCNC(=O)c1ccc(-c2ccco2)[nH]c1=O` was 7.12%.
As for `Cc1cc(NC(=O)CCN2CCCC2Cn2cccn2)no1` (stereo not given), the INHIBITION stood at 31.9%.
Under `COc1cccc(N2CCN(Cc3ccc4[nH]ccc4c3)CC2=O)c1` stands 10.2%.
For the molecule `Cc1ccc(-c2nc(CN3CCN(CCO)CC3)co2)cc1`, the INHIBITION came out at 27.4%.
The value for `CC(C(=O)Nc1cccc(C(F)(F)F)c1)N(C)CCN1CCOCC1` (stereo not given) was 35.2%; that for `CCOc1ncccc1CNc1nnc(C)c(C)c1C#N` was -23.45%.
For the molecule `CCN1CCCC1(C)c1nc(C)cc(N)n1` (stereo not given), the INHIBITION is listed as -2.09%.
In the case of `Cc1cccc(N2CCC3(CCCN(C(=O)c4cccnc4)C3)CC2)n1`, the INHIBITION is -1.26%.
Under `Cc1cc(CN2C[C@@H]3COC[C@H](C(=O)N4CCCCO4)[C@@H]3C2)oc1C` stands 45.1%.
As to `Cc1cc(O)cc(=O)n1CCCC(=O)Nc1n[nH]c2cc(Br)ccc12`, the INHIBITION stood at 3.93%.
